Source: PubChem BioAssay
Only some compounds are listed: those with a hit (about 3.7% of all), similar ones and a draw of the others.
WRN helicase inh: inhibitors of human WRN helicase | Q14191 | WRN helicase unwinding, fluorescent forked duplex, kinetic | Potency, µM (titrated, usually from 114 µM), inactives show at the top dose activity change, negative = inhibition, most hits filed as inhibitors | AID 651768 | hit rate 0.46% among 360,000; note: potency is the fitted concentration of half-maximal effect; % is set by controls: 0 for no effect and ±100 for the full control effect; nearly all actives have a fitted effect of over 55% in size
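Kinetic fluorescence helicase assay: unwinding of a quenched forked DNA duplex (100 nM final) with 2 mM ATP final raises red fluorescence (525/598 nm). Compounds sat 15 min at room temperature with 20 nM WRN beforehand.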
FEN1 inh: human FEN1 inhibition; Recombinant FEN1 flap cleavage, fluorescence, 15 min; P39748; hit rate 0.35% among 390,000; Potency, µM (doses to about 114 µM), for inactives: top-dose activity change, negative = inhibition, most hits filed as inhibitors; note: potency is the fitted concentration of half-maximal effect; % is set by controls: 0 for no effect and ±100 for the full control effect; nearly all actives have a fitted effect of over 65% in size
Target sequence (P39748 whole entry, looked up): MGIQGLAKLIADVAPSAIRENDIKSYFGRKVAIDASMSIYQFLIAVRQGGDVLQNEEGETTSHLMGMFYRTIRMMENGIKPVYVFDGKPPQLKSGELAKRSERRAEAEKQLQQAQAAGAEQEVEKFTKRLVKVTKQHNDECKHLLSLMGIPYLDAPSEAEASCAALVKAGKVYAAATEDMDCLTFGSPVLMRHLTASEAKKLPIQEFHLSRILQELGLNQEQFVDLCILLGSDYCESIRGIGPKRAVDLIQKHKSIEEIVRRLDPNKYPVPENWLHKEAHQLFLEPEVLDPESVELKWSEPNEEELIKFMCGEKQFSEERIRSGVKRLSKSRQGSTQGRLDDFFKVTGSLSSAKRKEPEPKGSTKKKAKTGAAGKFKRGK
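Enzyme 10 nM, 15 min RT preincubation with compound; start with substrate 50 nM final; reads at 0 and 15 min; qHTS titration, four-parameter Hill fit.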
TCR activator: T cell receptor activation | primary human leukocytes, anti-CD3, IL-2 HTRF, 48 h | Potency, µM (titrated, usually from 9.22 µM), for the others: top-dose activation of IL-2 secretion, usual class: activators | AID 504894 | 330,000 tested, under 10 active; note: % of control where 0% means no effect
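Using a-CD3 beads without co-stimulation, primary human leukocytes were exposed to compounds for 48 hr. An HTRF IL-2 kit measured the cytokine, with europium-to-d2 energy transfer producing emission at 665nm upon 320nm excitation.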
VDR inhibitor: vitamin D3 receptor (human) inhibition | P11473 | Potency, µM, for inactives: max response, negative = inhibition, most hits filed as inhibitors | AID 504847 | hit rate 0.93% among 400,000 | VDR-SRC2-3 peptide fluorescence polarization, 2 h; note: potency is the fitted concentration of half-maximal effect; % is set by controls: 0 for no effect and ±100 for the full control effect
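Fluorescence polarization assay measuring small-molecule disruption of VDR binding to the coregulator peptide SRC2-3. Compounds were pin-transferred (23 nl) into the reagent mix and incubated 2 h at room temperature before reading.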
PI5P4Ka inh: PI5P4K alpha (human) kinase inhibition; P48426; PI5P4Kalpha enzyme, ADP-Glo luminescence, 60 min; hits give low values; max response, %; hit rate 1.2% among 330,000; active = max response of -50% or lower; inconclusive = between -30% and -50%; inactive = -30% or higher; note: value at the top dose of about 77 µM; % is set by controls: 0 for no effect and ±100 for the full control effect
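Enzyme plus substrate dispensed, test compounds pinned in, then ATP (5 microM final) added. After 60 min at RT, ADP-Glo reagent 1 for 45 min and reagent 2 for 30 min preceded luminescence imaging.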
PLK1 PBD inh: blocks phosphopeptide binding to human PLK1 polo-box domain. AID 720504. Plk1 PBD binding of FITC phosphopeptide, fluorescence polarization. P53350. Potency, µM, without a hit: max response, negative = inhibition, usual class: inhibitors. hit rate 2.8% among 360,000; note: potency is the fitted concentration of half-maximal effect; series mostly up to about 57 µM; % is set by controls: 0 for no effect and ±100 for the full control effect; nearly all actives have a fitted effect of over 65% in size
Numbers without * were called inactive; ? = inconclusive; · = no result shown; [ ] = another dose, or the depositor's remark. Unless noted, calls come from the whole dose curve; as a rule, active = well fitted curve in the direction sought with a large enough effect; inconclusive = small, poorly fitted or top-dose-only effect, or another doubt; inactive = no such curve, though single readings can be large; an effect the other way counts as inactive or inconclusive.

SMILES	WRN helicase inh	FEN1 inh	TCR activator	VDR inhibitor	PI5P4Ka inh	PLK1 PBD inh
CC(C)n1c(O)c(N=NC(=O)c2ccccc2NS(=O)(=O)c2cccs2)c2ccccc21	2%	7%	2%[46.1 µM]	-29%	-28	17µM*
COCCOC(=O)/C(C#N)=C/c1cn(Cc2ccccc2)nc1-c1cccnc1	-20%	8%	-1%	?	-10	27µM*
Cc1ccc(-n2ncc(-c3n[nH]c(=S)o3)c2N)cc1C	-1%	·	·	·	-76*	-20%
O=C(c1ccc(F)cc1)N1CCN(Cc2ccccc2)CC1	?	-1%	·	-18%	-5	-11%
Cc1ccc2c(Cl)cc(Cl)c(OCC(=O)N3CCCC3)c2n1	0%	6%	-9%	-25%	-4	27µM*
COc1ccc(CCC(=O)NCc2ccc3c(c2)CCN3C(=O)c2ccc(C)cc2)cc1	·	11%	·	16%	·	·
CN1CCN(C(=S)c2ccc(N(C)C)cc2)CC1	5%	-3%	-18%	?	·	10µM*
Cc1ccc(/C=C/C(=O)O)cc1S(=O)(=O)NCCCO	-5%	-1%	-3%	5%	-15	-8%
COc1ccc2c(c1)-c1nc(/N=C/c3ccc(O)c(OC)c3)sc1CC2	79µM*	-14%	0%[46.1 µM]	-21%	6	?
CCOC(=O)C(=O)NCC(c1cccnc1)N1CCN(c2ccccc2)CC1 (configuration not stated)	·	7%	·	6%	·	·
CSc1nc(N)c2ncn([C@@H]3O[C@H](COP(=O)(O)OP(=O)(O)O)C(O)[C@H]3O)c2n1 (some centres not stated)	·	·	·	2%	·	·
O=C(CN1C(=O)C(c2ccccc2)Oc2cccnc21)NCc1ccccc1F (configuration not stated)	-1%	?	6%	?	?	7.5µM*
CSc1nc(Oc2cccc(C(F)(F)F)c2)cc(C(F)(F)F)n1	3%	0%	-6%	-23%	4	27µM*
Cc1ccc(-c2nn(CC(=O)NC3CCCCC3)c3c2cnc2ccccc23)cc1	·	-1%	·	4%	·	·
CCOC(=O)N(C(=O)c1ccccc1)c1ccccc1	·	-5%	·	·	·	·
CSc1nc2c(=S)[nH]c(=S)[nH]c2s1	-5%	·	·	·	?	21µM*
O=[N+]([O-])c1ccc(O)c(NC(=S)Nc2ccccc2)c1	-19%	-8%	-15%	?	?	27µM*
COc1cc(/C=C2\S/C(=N/S(=O)(=O)Cc3ccccc3)NC2=O)c([N+](=O)[O-])cc1OC	-12%[11.6 µM]	?	2%	-28%	-16	-17%
Cc1cccc(OCc2nc3ccccc3c(=O)n2N)c1	-9%	10%	5%	8%	-17	24µM*
Cc1cccc(C)c1NC(=O)NCCc1c[nH]c2ccccc12	·	9%	·	4%	·	·
Cc1cc(-c2[nH]nc3c2C(c2cccc(O)c2)C(C#N)=C(N)O3)c(C)s1 (configuration not stated)	-18%	-6%	1%	-7%	·	-10%
Cc1ccc(S(=O)(=O)Nc2cc3c(cc2NCc2ccccc2)n(C)c(=O)n3C)c(C)c1	·	-7%	·	-1%	·	·
CS(=O)(=O)c1nsc2nc(=O)c(/C=C3\C=Nc4ccccc43)c(N)n12	-14%	-2%	-8%	-1%	-72*	-21%
O=C(O)/C=C/c1cn(Cc2ccccc2Cl)nc1-c1ccccc1	1%	-3%	-6%	?	-16	27µM*
COCCn1c(C)cc(O)c(C(c2ccccc2)N2CCN(c3ccccc3F)CC2)c1=O (configuration not stated)	·	1%	·	10%	·	·
SMILES	WRN helicase inh	FEN1 inh	TCR activator	VDR inhibitor	PI5P4Ka inh	PLK1 PBD inh
O=[N+]([O-])c1ccccc1-c1ccc(C(=S)N2CCN(c3ccccc3)CC2)o1	0%	-26%	-1%	79µM*	-2	24µM*
Cc1c2c(=O)n(-c3nc4ccccc4s3)nc-2cc(O)n1Cc1ccccc1	-9%[11.6 µM]	?	2%	-7%	-78*	-8%
Cc1cc(/C=C2\C(=O)NN(c3ccccc3)C2=O)c(C)n1-c1ccccc1O	0%	2%	11%	-15%	-16	-4%
COC(=O)c1ccn(CSc2cc(Cl)ccc2Cl)n1	8%	-13%	-4%	-19%	0	24µM*
CCCN(c1ccc(C(C)C)cc1)S(=O)(=O)c1ccc2c(c1)CCN2C(=O)CC	·	17%	·	-11%	·	·
Cc1cc(-c2[nH]nc3c2C(c2ccsc2)C(C#N)=C(N)O3)c(C)s1 (configuration not stated)	-23%[57.1 µM]	2%	4%	-17%	-52*	-28%
CCCC1(c2ccccc2)NC(=O)N(C/C=C/Cl)C1=O (configuration not stated)	-2%	-4%	10%	?	-8	27µM*
O=C(Nc1ccc(C(F)(F)F)cc1)c1cc(S(=O)(=O)NC2CCCCCC2)ccc1F	·	-19%	·	6%	·	·
CC(C)[C@H](N)c1nnc2n1N=C(c1ccc(Cl)cc1)CS2	-5%	-13%	-7%	13%	-3	4%
O=C(NN1C(=O)/C(=C/C=C/c2ccco2)SC1=S)c1ccncc1	3.2µM*	7.1µM*	4%	52%	-79*	4.7µM*
CC(C)C[C@H](NC(=O)[C@H](CC(C)C)NC(=O)[C@H](Cc1ccccc1)NC(=O)[C@@H](N)CO)C(=O)N[C@@H](CCCNC(=N)N)C(=O)N[C@@H](CC(N)=O)C(=O)N1CCC[C@H]1C(=O)N[C@@H](CC(N)=O)C(=O)N[C@@H](CC(=O)O)C(=O)N[C@@H](CCCCN)C(=O)N[C@@H](Cc1ccc(O)cc1)C(=O)N[C@@H](CCC(=O)O)C(=O)N1CCC[C@H]1C(=O)N[C@@H](Cc1ccccc1)C(=O)O	·	·	·	-6%	·	·
Clc1ccc(C2=Nn3c(Cn4nnc5ccccc54)nnc3SC2)cc1	-11%	0%	1%	79µM*	-20	8.4µM*
CC(=O)c1ccc2c(c1)c(C#N)c1ccccc1[n+]2[O-]	-2%	-8%	13%	-14%	0	2.4µM*
O=C(CCc1ccc(S(=O)(=O)N2CCOCC2)cc1)N/N=C/c1ccc(O)c(O)c1O	79µM*	?	9%[46.1 µM]	-1%	?	11µM*
COc1ccc(NS(=O)(=O)c2cc(NC(=O)c3ccc(Cl)cc3)ccc2N2CCOCC2)cc1	-6%	3%	-6%	6%	0	18%
CCn1c(=O)c(=O)[nH]c2cc(C(=O)NC3CCCC3)ccc21	-27%	3%	3%	?	-12	30µM*
CNC(=O)/C(C#N)=C\c1ccc(CNS(=O)(=O)c2ccccc2)o1	-19%	-11%	0%[46.1 µM]	-7%	-5	-11%
CC(C)Cn1cc(NC(=O)N2CCN(c3cccc(Cl)c3)CC2)c2ccccc2c1=O	·	6%	·	6%	·	·
O=C(C1CCCN(c2ncnc3c2nc2n3CCCCC2)C1)N1CCN(c2ccc(F)cc2)CC1 (configuration not stated)	4%	-3%	-2%	-9%	-6	27µM*
